Source: PubChem BioAssay

These molecules were tested on XIP peptide (Xip251-270) binding (assay: small-molecule binders of XIP peptide, primary screen, biochemical, small-molecule microarray, fluorescence 635/667 nm, 0.1 µg/mL protein (AID 1182)). Settings: fluorescent protein binding, 635 nm, higher = more signal, called active from +8 up or from −8 down.

Composite z-score, inactive:
CO[C@@H]1COC(=O)[C@@H](C)COC(=O)[C@@H](C)NC(=O)CC=C[C@@H]1C 0.0875
CCOC(=O)[C@H](CC(C)C)NC(=O)CCC1CC(OC(=O)NCc2cccc3ccccc23)CC2(CCCC(COC(=O)NCCc3ccc(Cl)cc3)O2)O1 (stereo partly drawn) -0.0551
COc1ccc(O[C@@H]2[C@H](O)CO[C@@H]2C=Cc2ccccc2)cc1 0.196
O=C1C2=CC[C@H]3C(=O)N(c4cccc(Oc5ccccc5)c4)C(=O)[C@H]3[C@H]2[C@H](O)[C@@H]2O[C@H]12 -0.0743
O=C1C=C[C@@H](O)[C@@H]2[C@@H]3C(=O)N(C[C@@H]4CCCO4)C(=O)[C@@H]3CC[C@@H]12 0.179
CO[C@H]1COC(=O)[C@H](C)NC(=O)CC=C[C@@H](C)[C@H](OC)COC(=O)[C@@H](OCc2ccccc2)C=C[C@@H]1C -0.296
CCOC(=O)[C@H](CC(C)C)NC(=O)CCC1CC(OC(=O)NCCc2ccc(F)cc2)CC2(CCCC(COC(=O)NCCc3ccc(Cl)cc3)O2)O1 (stereo partly drawn) 1.08
CCN1C(=O)[C@@H]2[C@H]3C(=CC[C@@H]2C1=O)C1(OCCCO1)[C@H]1O[C@H]1[C@H]3O 0.645
CCOC(=O)[C@H](CC(C)C)NC(=O)CCC1CC(OC(=O)NCc2cccc3ccccc23)CC2(CCCC(COC(=O)NCCOc3ccccc3)O2)O1 (stereo partly drawn) 0.761
COC(=O)CC=C[C@@H](C)[C@@H](C=NO[C@@H]1O[C@H](COC(C)=O)[C@@H](OC(C)=O)[C@H](OC(C)=O)[C@H]1OC(C)=O)OC -0.865
CCOC(=O)NN=C1C[C@@H](O)[C@@H](O)[C@@H]2[C@@H]3C(=O)N(Cc4ccccc4)C(=O)[C@@H]3CC[C@H]12 -0.405
Cc1cc2c(nc1C)CCCN2CC(O)CN1CCCc2nc(C)c(C)cc21 0.6
COc1ccc(COC(=O)NN=C2C[C@@H](O)[C@@H](O)[C@@H]3[C@@H]4C(=O)N(C5CCCCC5)C(=O)[C@@H]4CC[C@H]23)cc1 -0.252
COC(=O)CC=C[C@@H](C)[C@@H](C=NOCC[C@@H]1C=C[C@H](OC(C)=O)[C@@H](COC(C)=O)O1)NS(=O)(=O)c1ccc(C)cc1 0.412
CO[C@@H]1C=CCC(=O)N2CCC[C@H]2C(=O)OC[C@@H](C)C(=O)OC[C@H]1C 0.229
C=CC[C@@H]1C=C[C@H](ON=C(C)CCC(=O)OC[C@H]2O[C@H](C#Cc3ccccc3)C=C[C@@H]2Oc2ccc(C)cc2)[C@@H](CO)O1 1.18
CC(CCC(=O)OC[C@H]1O[C@H](C#Cc2ccccc2)C=C[C@@H]1Oc1ccc(C)cc1)=NO[C@H](C)c1cn([C@H](CO)Cc2ccccc2)nn1 0.157
CON=CC[C@@H]1C=C[C@H](OC(C)=O)[C@@H](COC(C)=O)O1 0.726
CO[C@@H]1COC(=O)CC=C[C@@H](C)[C@@H]2C=C[C@H](O)[C@@H](COC(=O)CC=C[C@H]1C)O2 0.0592
CCCCC#C[C@@H]1C=C[C@H](OC(C)=O)[C@@H](COC(C)=O)O1 1.45
C#CCCCON=C1C[C@@H](O)[C@@H](O)[C@@H]2[C@@H]3C(=O)N(c4cccc(Oc5ccccc5)c4)C(=O)[C@@H]3CC[C@H]12 0.332
Cn1c(=O)n2n(c1=O)[C@H]1[C@H](O)[C@@H]3O[C@@H]3C(=NOCc3ccccc3)[C@H]1CC2 0.899
CCOC(=O)C1=NO[C@]2(C=C(Br)C3(OCCCO3)[C@H]3O[C@H]32)C1 -0.788
CCN1C(=O)[C@H]2[C@H]3[C@H](O)[C@H](O)CC(=NOC[C@H]4O[C@H](c5ccccc5)C=C[C@@H]4Oc4ccc(OC)cc4)[C@@H]3CC[C@H]2C1=O 0.432
Cc1ccc(S(=O)(=O)NC(CCc2ccccc2)CC(=O)C(C)(C)C)cc1 (stereo not drawn) 0.275
O=C1CCCC=C1C(O)CCCCBr (stereo not drawn) 0.26
C[C@@H](c1ccccc1)N1C(=O)[C@H]2[C@H]3[C@H](O)[C@H](O)CC(=NO[C@@H]4O[C@H](CO)[C@@H](O)[C@H](O)[C@H]4O)[C@@H]3CC[C@H]2C1=O -0.0769
C#CCCCON=C1C[C@@H](O)[C@@H](O)[C@@H]2[C@@H]3C(=O)N(c4ccc(F)cc4F)C(=O)[C@@H]3CC[C@H]12 1.55
